The supplement of paper PMC10849652
About 7,900 targets were measured; listed, in parts, are those with a hit and a random draw of the rest. About 0.6% of all pairs of compound and target were hits.

What follows are targets tested with Cn1cc(-c2ccc3nnc(C(F)(F)c4ccc5ncccc5c4)n3n2)cn1 (assay: log2 fold change, soluble protein after heating vs DMSO (PISA); higher = thermal stabilisation; K562 cells, 10 uM, 30 min; active = over 0.2 and 3.5 SD of the protein, either way, in both replicates (recomputed)).
Outline: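 K562 cells at 2×10^6 cells/mL were treated for 30 min with 10 μM compound, and aliquots were heated for 3 min over 48°C-58°C before pooling. Extraction used PBS with 0.5% NP-40 at 4°C, and soluble protein was the supernatant after 21,000xg for 90 min, measured by TMTpro 16plex LC-MS/MS with channel sums equalised. Thermal stability values, relative to control samples and from duplicates, are log2 fold changes.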

Sequence of UniProt Q99643 (Q99643 whole entry, looked up): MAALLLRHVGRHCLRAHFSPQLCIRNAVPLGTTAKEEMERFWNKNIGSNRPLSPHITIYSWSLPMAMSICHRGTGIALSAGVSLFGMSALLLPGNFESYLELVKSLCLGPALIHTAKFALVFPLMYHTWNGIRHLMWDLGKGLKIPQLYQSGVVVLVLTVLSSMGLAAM
Sequence of UniProt P49756 (P49756 whole entry, looked up): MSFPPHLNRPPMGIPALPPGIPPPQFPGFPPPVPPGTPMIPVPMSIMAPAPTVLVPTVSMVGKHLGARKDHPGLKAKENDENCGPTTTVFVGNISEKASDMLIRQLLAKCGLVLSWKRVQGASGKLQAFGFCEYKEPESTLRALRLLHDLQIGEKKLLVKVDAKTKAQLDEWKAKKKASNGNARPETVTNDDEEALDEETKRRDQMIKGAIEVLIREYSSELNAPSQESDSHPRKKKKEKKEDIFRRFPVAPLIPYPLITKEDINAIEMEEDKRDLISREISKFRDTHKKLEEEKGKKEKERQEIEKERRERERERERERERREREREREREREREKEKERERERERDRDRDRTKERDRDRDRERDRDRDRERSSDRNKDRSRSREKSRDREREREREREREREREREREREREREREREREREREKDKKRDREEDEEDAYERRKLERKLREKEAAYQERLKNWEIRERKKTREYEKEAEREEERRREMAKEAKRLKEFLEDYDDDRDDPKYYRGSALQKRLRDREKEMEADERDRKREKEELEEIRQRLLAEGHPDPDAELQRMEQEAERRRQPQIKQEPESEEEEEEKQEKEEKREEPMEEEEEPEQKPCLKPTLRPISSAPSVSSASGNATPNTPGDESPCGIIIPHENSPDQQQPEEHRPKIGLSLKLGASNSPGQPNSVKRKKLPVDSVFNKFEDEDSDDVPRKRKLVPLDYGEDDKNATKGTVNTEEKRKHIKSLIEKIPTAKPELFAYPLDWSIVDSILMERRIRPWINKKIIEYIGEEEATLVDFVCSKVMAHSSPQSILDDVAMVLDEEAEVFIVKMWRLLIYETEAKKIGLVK
Sequence of UniProt Q14151 (Q14151 whole entry, looked up): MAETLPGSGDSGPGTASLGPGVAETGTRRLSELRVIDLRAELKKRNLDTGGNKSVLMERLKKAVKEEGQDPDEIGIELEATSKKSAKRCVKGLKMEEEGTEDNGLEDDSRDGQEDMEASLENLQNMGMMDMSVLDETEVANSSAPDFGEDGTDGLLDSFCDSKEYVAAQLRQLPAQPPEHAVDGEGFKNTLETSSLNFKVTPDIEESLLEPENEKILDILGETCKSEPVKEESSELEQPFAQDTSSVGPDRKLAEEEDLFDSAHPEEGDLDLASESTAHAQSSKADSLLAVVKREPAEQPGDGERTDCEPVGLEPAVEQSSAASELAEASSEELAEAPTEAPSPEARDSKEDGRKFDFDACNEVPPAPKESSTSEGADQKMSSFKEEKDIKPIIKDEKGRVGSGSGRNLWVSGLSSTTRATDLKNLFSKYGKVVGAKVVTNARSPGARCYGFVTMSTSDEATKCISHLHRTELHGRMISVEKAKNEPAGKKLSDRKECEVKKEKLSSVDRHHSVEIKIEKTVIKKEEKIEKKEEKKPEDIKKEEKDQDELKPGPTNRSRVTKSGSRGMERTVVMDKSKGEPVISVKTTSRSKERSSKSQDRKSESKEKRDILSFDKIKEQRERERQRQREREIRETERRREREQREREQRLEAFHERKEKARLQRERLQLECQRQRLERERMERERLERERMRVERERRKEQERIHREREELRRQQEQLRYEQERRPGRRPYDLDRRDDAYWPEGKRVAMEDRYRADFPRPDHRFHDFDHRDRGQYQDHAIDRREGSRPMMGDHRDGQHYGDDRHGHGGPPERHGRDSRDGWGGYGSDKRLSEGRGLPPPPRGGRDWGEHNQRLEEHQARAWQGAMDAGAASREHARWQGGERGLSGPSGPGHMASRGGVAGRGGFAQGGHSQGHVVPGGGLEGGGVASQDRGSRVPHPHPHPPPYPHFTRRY
Sequence of UniProt O94885 (O94885 whole entry, looked up): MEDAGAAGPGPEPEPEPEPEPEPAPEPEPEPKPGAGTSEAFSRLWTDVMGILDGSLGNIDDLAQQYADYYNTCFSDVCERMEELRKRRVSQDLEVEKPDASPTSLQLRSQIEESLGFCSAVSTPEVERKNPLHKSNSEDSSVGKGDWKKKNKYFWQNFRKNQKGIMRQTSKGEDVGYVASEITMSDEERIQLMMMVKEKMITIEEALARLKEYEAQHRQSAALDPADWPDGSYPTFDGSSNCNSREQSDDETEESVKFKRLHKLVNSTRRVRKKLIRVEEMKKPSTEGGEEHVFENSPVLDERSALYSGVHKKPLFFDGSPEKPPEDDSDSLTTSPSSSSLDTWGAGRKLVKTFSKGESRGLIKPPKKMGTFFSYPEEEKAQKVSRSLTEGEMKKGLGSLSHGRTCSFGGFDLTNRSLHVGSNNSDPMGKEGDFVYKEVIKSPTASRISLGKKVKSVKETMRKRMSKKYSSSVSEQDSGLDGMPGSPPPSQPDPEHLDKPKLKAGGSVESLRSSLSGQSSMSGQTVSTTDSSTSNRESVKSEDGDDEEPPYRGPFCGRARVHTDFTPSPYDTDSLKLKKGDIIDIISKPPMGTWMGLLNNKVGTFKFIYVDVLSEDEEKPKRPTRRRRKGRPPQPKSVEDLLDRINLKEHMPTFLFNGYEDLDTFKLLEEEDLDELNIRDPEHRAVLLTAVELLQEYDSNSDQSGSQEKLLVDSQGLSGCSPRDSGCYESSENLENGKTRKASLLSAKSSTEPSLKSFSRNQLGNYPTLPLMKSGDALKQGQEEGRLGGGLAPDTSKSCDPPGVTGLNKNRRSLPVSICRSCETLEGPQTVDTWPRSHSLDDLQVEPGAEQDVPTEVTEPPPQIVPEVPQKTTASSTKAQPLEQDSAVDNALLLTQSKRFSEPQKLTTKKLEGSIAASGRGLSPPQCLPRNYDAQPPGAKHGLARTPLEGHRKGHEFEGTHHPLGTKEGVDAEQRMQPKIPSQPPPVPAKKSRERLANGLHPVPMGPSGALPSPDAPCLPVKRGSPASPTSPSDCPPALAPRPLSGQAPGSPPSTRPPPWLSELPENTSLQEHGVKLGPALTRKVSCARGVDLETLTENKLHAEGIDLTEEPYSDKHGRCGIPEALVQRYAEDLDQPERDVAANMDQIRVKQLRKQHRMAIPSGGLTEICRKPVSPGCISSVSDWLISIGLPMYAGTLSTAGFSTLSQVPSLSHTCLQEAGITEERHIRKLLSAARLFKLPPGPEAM
Sequence of UniProt Q15436 (Q15436 whole entry, looked up): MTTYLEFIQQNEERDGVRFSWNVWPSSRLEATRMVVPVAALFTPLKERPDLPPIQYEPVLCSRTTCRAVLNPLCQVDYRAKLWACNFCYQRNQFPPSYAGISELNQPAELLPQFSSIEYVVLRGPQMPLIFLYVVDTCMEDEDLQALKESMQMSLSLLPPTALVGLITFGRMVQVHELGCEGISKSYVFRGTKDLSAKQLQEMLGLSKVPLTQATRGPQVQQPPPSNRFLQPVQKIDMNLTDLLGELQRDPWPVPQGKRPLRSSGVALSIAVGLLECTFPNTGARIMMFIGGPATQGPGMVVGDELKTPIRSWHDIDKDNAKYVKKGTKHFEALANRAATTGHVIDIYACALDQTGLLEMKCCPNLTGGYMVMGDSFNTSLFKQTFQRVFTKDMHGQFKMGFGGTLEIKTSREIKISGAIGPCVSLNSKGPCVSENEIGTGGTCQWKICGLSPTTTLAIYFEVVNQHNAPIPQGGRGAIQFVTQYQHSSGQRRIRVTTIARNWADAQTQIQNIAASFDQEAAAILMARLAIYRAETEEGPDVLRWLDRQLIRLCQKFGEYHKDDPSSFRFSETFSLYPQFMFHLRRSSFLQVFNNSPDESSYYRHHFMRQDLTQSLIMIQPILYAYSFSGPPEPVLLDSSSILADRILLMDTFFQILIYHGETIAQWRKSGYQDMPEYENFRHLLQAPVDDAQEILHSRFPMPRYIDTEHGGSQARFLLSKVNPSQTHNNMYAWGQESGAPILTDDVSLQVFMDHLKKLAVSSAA
Sequence of UniProt Q15382 (Q15382 whole entry, looked up): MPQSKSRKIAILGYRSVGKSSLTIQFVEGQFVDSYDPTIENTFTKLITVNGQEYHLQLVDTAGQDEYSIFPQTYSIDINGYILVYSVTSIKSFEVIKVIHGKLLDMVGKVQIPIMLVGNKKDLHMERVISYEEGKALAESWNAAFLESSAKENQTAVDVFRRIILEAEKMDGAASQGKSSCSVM
Sequence of UniProt P41440 (P41440 whole entry, looked up): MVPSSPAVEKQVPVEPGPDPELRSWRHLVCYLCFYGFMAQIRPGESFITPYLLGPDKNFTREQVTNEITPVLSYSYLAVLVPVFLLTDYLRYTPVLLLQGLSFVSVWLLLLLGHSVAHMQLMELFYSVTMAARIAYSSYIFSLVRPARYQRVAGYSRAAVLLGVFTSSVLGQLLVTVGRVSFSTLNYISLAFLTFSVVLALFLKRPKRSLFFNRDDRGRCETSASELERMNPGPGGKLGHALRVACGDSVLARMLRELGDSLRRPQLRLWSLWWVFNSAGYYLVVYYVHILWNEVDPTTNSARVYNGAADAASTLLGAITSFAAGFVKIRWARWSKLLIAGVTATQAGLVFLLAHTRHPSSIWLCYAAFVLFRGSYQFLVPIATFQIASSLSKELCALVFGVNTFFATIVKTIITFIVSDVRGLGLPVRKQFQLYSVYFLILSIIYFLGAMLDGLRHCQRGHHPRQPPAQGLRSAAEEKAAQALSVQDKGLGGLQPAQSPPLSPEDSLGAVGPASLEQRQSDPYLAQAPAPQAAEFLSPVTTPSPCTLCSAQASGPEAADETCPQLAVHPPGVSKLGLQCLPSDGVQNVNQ
Sequence of UniProt Q14493 (Q14493 whole entry, looked up): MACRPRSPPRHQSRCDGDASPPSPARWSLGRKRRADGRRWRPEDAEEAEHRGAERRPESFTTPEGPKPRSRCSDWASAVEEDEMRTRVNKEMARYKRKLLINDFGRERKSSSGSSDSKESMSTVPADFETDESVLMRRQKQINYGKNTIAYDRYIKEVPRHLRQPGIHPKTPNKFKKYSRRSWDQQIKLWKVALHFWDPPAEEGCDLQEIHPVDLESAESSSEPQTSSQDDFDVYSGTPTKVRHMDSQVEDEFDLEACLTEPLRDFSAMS

log2 fold change, inactive:
SLBP (UniProt Q14493) -0.033, RDH10 (UniProt Q8IZV5) 0.183, SAFB2 (UniProt Q14151) -0.058, SEC23A (UniProt Q15436) -0.052, SCG3 (UniProt Q8WXD2) -0.037, RUFY1 (UniProt Q96T51) 0.05, SLC19A1 (UniProt P41440) -0.026, SFXN5 (UniProt Q8TD22) 0.093, RAC3 (UniProt P60763) 0.064, RPRD1B (UniProt Q9NQG5) -0.035, SDHC (UniProt Q99643) -0.024, RRAGC (UniProt Q9HB90) 0.05, RPS19 (UniProt P39019) -0.068, RHEB (UniProt Q15382) 0.001, RBM17 (UniProt Q96I25) -0.028, SIRT2 (UniProt Q8IXJ6) -0.002, RBM12 (UniProt Q9NTZ6) 0.015, SASH1 (UniProt O94885) 0.073, RPS20 isoform 2 (UniProt P60866) -0.008, RPP14 (UniProt O95059) -0.054, RBM25 (UniProt P49756) -0.096, RCOR1 (UniProt Q9UKL0) 0.033, RPS12 (UniProt P25398) -0.004, RAB9A (UniProt P51151) 0.001
